# Experimental data: PubChem BioAssay (NCATS)
# Values without a mark were called inactive. Where a call stands in place of a potency, no number is given. Active and inactive are the calls of the source. Calls come from the whole dose curve; as a rule, active = well fitted inhibition curve with a large enough effect; inconclusive = small, poorly fitted or top-dose-only effect; inactive = flat fitted curve, though single readings scatter. *1 amine or outer side, *2 acyl side, *3 side chain or, on linkers, in order; H or OH if unused. Where a SMILES comes first, the peptide text is derived from it. Bridges are numbered along the chain shown (N, C = ends). X6 = O=C(CCC[*:2])[*:1]
# Tested on: Nanoluciferase (engineered Oplophorus gracilirostris luciferase)
# Assay: Primary Nanoluciferase (NLuc) qHTS assay for identification of artifact compounds. (AID 1845222);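 note: NLuc secreted into diluted conditioned medium of S16 cells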
# Settings: NLuc-conditioned medium, Nano-Glo luminescence, 5 min; series mostly up to 54.1 µM
# How it was run: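 S16 cell supernatant NLuc, 1:55; cpds qHTS; 15 min RT dark; Nano-Glo substrate 1:100, 5 min; luminescence; Hill fit of % inhibition.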
SMILES,Potency,"activity, negative = inhibition"
N[C@H]1C[C@H]1c1ccc(-c2cccc(O)c2)cc1,inactive,
CC(C)NC[C@H](O)COc1ccc(CCOCC2CC2)cc1,inactive,
COc1cc(N2CCC(N(C)C)CC2)ccc1Nc1ncc(Cl)c(Nc2ccccc2P(C)(C)=O)n1,inactive,
CC1(C)CCC(C)(C)c2cc([C@@H](O)C(=O)Nc3ccc(C(=O)O)cc3F)ccc21,inactive,
COc1cc(/C=C/C(=O)O[C@H]2[C@H](O)[C@@H](CO)O[C@@]2(CO)O[C@H]2O[C@H](COC(=O)c3ccc(O)cc3)[C@@H](O)[C@H](O)[C@H]2O)cc(OC)c1OC,inactive,
O=C1NC(=Nc2ccccc2F)S/C1=C\c1ccc(C(=O)O)cc1,inactive,
CC1(C)CC[C@]2(C(=O)O)CC[C@]3(C)C(=CCC4[C@@]5(C)CC[C@H](O[C@@H]6O[C@H](C(=O)O)[C@@H](O)[C@H](O)[C@H]6O)C(C)(CO)C5CC[C@]43C)C2C1 (some centres not stated),inactive,
CC12CCC3C(C)(C)C(O)CCC3(C)C1Cc1c(oc(C(=O)O)cc1=O)O2 (configuration not stated),inactive,
CC1=C(C)C(=O)OC(C(C)C2C(O)CC3C4C5OC5C5(O)CC(OC6OC(CO)C(O)C(O)C6O)CC(O)C5(C)C4CCC32C)C1 (configuration not stated),inactive,
COc1cc(COC2OC(CO)C(O)C(O)C2O)cc(OC)c1O (configuration not stated),inactive,
O=C(c1ccc(C#Cc2cccc(F)c2)cn1)N1CC2CC2C1 (configuration not stated),inactive,
Nc1ccn([C@@H]2C(F)=C(CO)[C@@H](O)[C@H]2O)c(=O)n1,inactive,
CC[C@H]1OC(=O)C[C@@H](O)[C@H](C)[C@@H](O[C@@H]2O[C@H](C)[C@@H](O)[C@H](N(C)C)[C@H]2O)[C@@H](CCN2C[C@H](C)C[C@H](C)C2)C[C@@H](C)C(=O)/C=C/C(C)=C/[C@@H]1CO[C@@H]1O[C@H](C)[C@@H](O)[C@@H](OC)[C@H]1OC,inactive,
CC1(C)C[C@H]2C3=CCC4[C@@]5(C)CC[C@H](O[C@H]6O[C@H](C(=O)O)[C@@H](O)[C@H](O)[C@H]6O[C@H]6O[C@H](CO)[C@@H](O)[C@H](O)[C@H]6O[C@@H]6O[C@H](CO)[C@@H](O)[C@H](O)[C@H]6O)[C@](C)(CO)C5CC[C@@]4(C)[C@]3(C)CC[C@@]2(C)[C@H](O[C@@H]2OC[C@H](O)[C@H](OC3O[C@H](CO)[C@@H](O)[C@H](O)[C@H]3O)[C@H]2O)[C@@H]1O (some centres not stated),,4.18% [at 11.6 µM]
Cc1cc(O)cc(Oc2cc(C)c(C(=O)O)c(O)c2)c1,inactive,
COC(=O)[C@H](OC(C)=O)[C@H]1C(C)(C)C(=O)[C@H]2CC3=C4CC(=O)O[C@@H](c5ccoc5)[C@]4(C)CCC3[C@@]1(C)C2=O (some centres not stated),inactive,
C=C1CC[C@@H]2[C@](C)(CO[C@@H]3O[C@H](CO)[C@@H](O)[C@H](O)[C@H]3O)CCC[C@@]2(C)[C@@H]1CCC1=CCOC1=O,inactive,
O=C1C[C@@H](c2ccc(O)cc2)Oc2cc(O)ccc21,inactive,
N[C@@H](CC(=O)N1CCn2c(nnc2C(F)(F)F)C1)Cc1[nH]nc2c(F)c(F)ccc12,inactive,
C[C@]1(OC(=O)/C=C/c2ccccc2)C[C@H](O)[C@]2(O)C=CO[C@@H](O[C@@H]3O[C@H](CO)[C@@H](O)[C@H](O)[C@H]3O)C12 (some centres not stated),inactive,
CO[C@@H]1CC[C@H](OC[C@]2(COC(=O)c3ccc(C)[nH]3)[C@H](OC(C)=O)CC[C@@]3(C)[C@@H]4CC=C(C)[C@@H](C5=C(O)C(=O)OC5O)[C@]4(C)CC[C@@H]32)O[C@H]1C (some centres not stated),inactive,
CC(C)c1cc2c(c(O)c1O[C@@H]1O[C@H](CO)[C@@H](O)[C@H](O)[C@H]1O)CC1(O)CCC(O)C(C)(C)C1CC2 (some centres not stated),inactive,
O=C(O)c1ccc(CCCc2ccc(OCCc3ccc(F)cc3)cc2)o1,inactive,
CC[C@H](C)[C@@H]1NC(=O)[C@H](Cc2ccc(OC)cc2)NC(=O)CCCSC[C@@H](C(=O)N2CCC[C@H]2C(=O)N[C@@H](CC(C)C)C(=O)NCC(N)=O)NC(=O)[C@H](CC(N)=O)NC(=O)[C@H](CCC(N)=O)NC1=O (Y(Me)IQNCPLG-NH2; linker N-5 via X6),inactive,
CC1(CO)CC2C(O)C(=O)C3(CO)CC3(C)C2C1 (configuration not stated),inactive,
COc1cc(NC(=O)c2ccccn2)ccc1Cl,inactive,
C[C@@H]1O[C@@H](O[C@H]2[C@H](O[C@H]3CO[C@@H](O[C@H]4CC[C@@]5(C)C(CC[C@]6(C)C5CC[C@]57OC[C@@]8(CC[C@](C)(CO)CC85)[C@H](O)C[C@]76C)C4(C)C)[C@H](O[C@@H]4O[C@H](CO)[C@@H](O)[C@H](O)[C@H]4O)[C@H]3O)O[C@H](CO)[C@@H](O)[C@@H]2O)[C@H](O)[C@H](O)[C@H]1O (some centres not stated),,-0.449% [at 11.6 µM]
